# Only some compounds are listed: those with a hit (about 2.2% of all), similar ones and a draw of the others.
# HSP90 refold inh: blocks HSP90-mediated luciferase refolding in reticulocyte lysate. AID 1789. 0.91% of 290,000 active. Rabbit reticulocyte lysate, luciferase refolding luminescence, 3 h. inhibition, % at 5.6 µM;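 active = inhibition above the screen-wide mean plus 3 SD, computed separately per campaign, cut at about 16% in these data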;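 also: inhibitors lower the luminescence because luciferase stays unfolded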
# LGR2 inh: blocks bursicon-induced cAMP signaling via Drosophila LGR2; HEK293 LGR2, CRE-luciferase, bursicon-stimulated, 4 h; inhibition, % at 9.99 µM; 0.35% of 380,000 active; AID 720647;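 active = drop in luminescence signal, shown as inhibition above about 50% in the replicate tests, limit read from the data, passing the limit was not always enough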;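 also: agonist challenge used bursicon conditioned medium at about half maximal strength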
# TROY NFkB inh: inhibitors of TROY-dependent NF-kB signaling. Q293 LMP1-TROYcd NF-kB luciferase reporter, 4 h. inhibition, % at 10 µM. 0.98% of 360,000 active. AID 1347056;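 active = compounds whose plate-normalised and pattern-corrected inhibition of the luciferase reporter signal at the single screening dose is 50% or more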
# TWEAK-Fn14 inh: inhibitors of TWEAK-Fn14 interaction signaling | 2% of 360,000 active | TWEAK-stimulated Fn14 reporter cells, luciferase luminescence, 8 h | inhibition, % at 10 µM; in the data active = inhibition above about 50%
# Numbers stand for hits; n = inactive; u = inconclusive; x = no result given.
SMILES,HSP90 refold inh,LGR2 inh,TROY NFkB inh,TWEAK-Fn14 inh
CSc1ccc(Cn2c(C)c(C(=O)NCc3ccc(Cl)c(Cl)c3)sc2=O)cc1,x,n,n,n
CCOc1ccc(NC(=O)c2cnsn2)cc1,n,x,n,57.5
CCC12CC1(C(=O)OC)C(=O)N1CCc3c([nH]c4ccccc34)C12 (stereo not drawn),x,x,62.0,n
CCn1c(CNC(=O)C2CCCCC2)cc2cc(C)ccc21,n,n,n,54
COc1ccc(N2CCN(S(=O)(=O)c3cccc4cccnc34)CC2)cc1,n,n,n,n
CN(C)CCCN(Cc1cc2cc3c(cc2[nH]c1=O)OCO3)C(=S)Nc1cccc(Cl)c1,n,x,51,n
COc1cccc(N2CCN(CC(=O)Nc3nnc(-c4ccccc4)s3)CC2)c1,n,x,n,55
COc1ccc(N(CC(=O)NC2CC3CCC2C3)S(=O)(=O)c2ccccc2)cc1Cl (stereo not drawn),n,n,n,90.8
COc1ccc(NC(=O)Nc2ccc3c(c2)C(=O)N([C@H](C)CO)C[C@H](C)[C@H](CN(C)Cc2ccc(Cl)c(Cl)c2)OCCCC[C@@H](C)O3)cc1,x,n,x,x
CCCCCCCCCCCCCCCC[n+]1ccc(C(N)=O)cc1,n,n,n,n
COc1ccc(/C=c2\s/c(=C/C(=O)c3ccc(C)cc3)[nH]c2=O)c(OC)c1,n,n,n,n
Cc1c(C(=O)NN)nn(-c2ccc(Cl)cc2)c(=O)c1C#N,n,n,55,65
Cc1cccc(-c2nc3cc(NC(=O)C4CCCO4)ccc3o2)c1 (stereo not drawn),n,59,n,68
O=C1/C(=C\c2cccc([N+](=O)[O-])c2O)SC(=S)N1Cc1ccccc1,n,n,n,69
CN1C[C@H](O)COC[C@H]2O[C@@H](CC(=O)N3CCN(c4ccccc4)CC3)CC[C@@H]21,x,n,x,x
Cc1ccccc1OCC1Cc2c(nc(N)c(C#N)c2N)O1 (stereo not drawn),n,x,x,58
O=C(Nc1ccc(F)cc1)N1CCCCN2[C@H](C1)[C@H](c1ccc(C#Cc3ccccc3)cc1)[C@@H]2CO,x,n,x,x
OC1(c2ccccc2)CC(c2ccccc2)c2ccccc2O1 (stereo not drawn),x,n,50.3,n
Cc1cccc2sc(NC(=O)C3CCN(S(=O)(=O)c4cc([N+](=O)[O-])ccc4Cl)CC3)nc12,n,n,n,53.7
COc1ccccc1CNC(=O)C[C@H]1C[C@H]2c3cc(N(C)C)ccc3O[C@H]2[C@@H](CO)O1,x,n,x,x
COc1ccc(OC)c2c(C)cc(N3CCCCCC3)nc12,n,n,n,103.0
CCc1ccc(-c2nc(CS(=O)CC(=O)NCc3ccco3)c(C)o2)cc1 (stereo not drawn),n,n,n,76
Cc1cc(C(F)(F)F)nn1CC(=O)N1CCCCC1C (stereo not drawn),n,x,x,82.7
CCOC(=O)C(C(C)=O)c1c(Br)c(O)c(O)c2c(C(=O)c3ccc(C)cc3)coc12 (stereo not drawn),n,n,n,76
CCOc1cc(CNc2ccc(N3CCCC3)cc2)cc(Cl)c1OC,n,x,n,59
SMILES,HSP90 refold inh,LGR2 inh,TROY NFkB inh,TWEAK-Fn14 inh
N#Cc1c(-c2ccccc2)nc(SCc2cccc(Cl)c2)[nH]c1=O,n,n,58,n
C/C=C/c1ccc([C@@H]2[C@H](CO)N(CC3CC3)C23CN(S(=O)(=O)CC)C3)cc1,x,n,x,x
O=C(Nc1cccc2ccccc12)N(CCO)C1CCS(=O)(=O)C1 (stereo not drawn),n,n,51.5,64.0
COc1ccc(NS(=O)(=O)c2ccc3nc(COc4cccc5ccccc45)[nH]c3c2)cc1,n,n,n,59
Cc1cc(=O)oc2cc(OCC(=O)Nc3nnc(CC(C)C)s3)ccc12,n,x,n,n
Cc1ccnc(Nc2nc(-c3sc(C)nc3C)cs2)c1,x,77.9,n,84.4
COC(=O)c1c(C)[nH]c(C(C)=O)c1C,n,n,n,n
COc1ccccc1C/C(N)=N/OC(=O)c1cccc([N+](=O)[O-])c1C,n,n,n,89.7
Cc1cc2nc(N3C(=O)CNC3=S)sc2cc1C,n,u,63,90
Cc1cc(C)c(S(=O)(=O)/N=C2\C=C(NS(=O)(=O)c3ccccc3)C(=O)c3ccccc32)c(C)c1,n,n,n,n
O=C(Nc1nnc(-c2ccccc2)s1)c1ccc(Cl)c(S(=O)(=O)N2CCOCC2)c1,n,x,x,x
C[C@H](NC(=O)c1[nH]cnc1C(=O)Nc1ccc(CNC(=O)OC(C)(C)C)cc1)C(=O)OCc1ccccc1,x,n,74,52
CC(C)NC(=O)N(C)C[C@H]1Oc2ccc(NS(=O)(=O)c3ccc(F)cc3)cc2C(=O)N([C@H](C)CO)C[C@H]1C,x,n,x,x
COc1cc(C=CC(=O)c2ccccc2)cc(OC)c1OC,x,n,n,78.5
C[C@H]1CN([C@@H](C)CO)C(=O)c2cccc(NC(=O)CCCCCC(=O)Nc3ccccc3N)c2O[C@H]1CN(C)Cc1ccc(C(F)(F)F)cc1,x,n,x,x
CC(C)NC(=O)Nc1ccc2c(c1)CC(=O)N([C@H](C)CO)C[C@H](C)[C@@H](CN(C)C(=O)NC1CCCCC1)O2,x,n,x,x
CC1CN(c2ncnc3c2cnn3-c2ccc(Cl)cc2)CC(C)O1 (stereo not drawn),16.4,n,54.8,n
Cc1nc(NC(=O)CC(C)C)sc1-c1csc(Nc2ccc(Cl)cc2)n1,n,n,n,n
COc1ccc(S(=O)(=O)Nc2ccc3c(c2)C(=O)N([C@@H](C)CO)C[C@@H](C)[C@@H](CN(C)C(=O)Cc2ccccc2)OCCCC[C@@H](C)O3)cc1,x,n,x,x
O=C(N[C@H]1CC[C@@H](CCNS(=O)(=O)c2ccc(F)cc2)O[C@@H]1CO)C1CCOCC1,x,n,x,x
CCNC(=O)C[C@H]1CC[C@@H]2[C@@H](COc3ccc(NC(=O)c4cscn4)cc3C(=O)N2C)O1,x,n,x,x
COCC(=O)Nc1ccc2c(c1)C(=O)N(C)C[C@H](OC)[C@H](C)CN(CCC(F)(F)F)[C@H](C)CO2,x,n,x,x
CC(=O)c1cc(NC(=O)c2ccc(C)cc2)c(=O)oc1/C=C/N(C)C,n,x,54,n
O=c1cc(N=Nc2ccc(Cl)cc2)[nH]c(=O)[nH]1,n,n,n,58
COc1cc(NC(=O)Cc2cccs2)ccc1-n1cnnn1,n,x,x,91
SMILES,HSP90 refold inh,LGR2 inh,TROY NFkB inh,TWEAK-Fn14 inh
CC(C)(C)c1ccc(-c2noc(-c3ccno3)n2)cc1,n,n,n,n
O=C(CC1CC1)N1CC2(C1)[C@@H](c1ccccc1)[C@@H](CO)N2Cc1cccc(F)c1,x,n,x,x
CC(=NNc1nc2ccccc2o1)c1cc2ccccc2cn1,x,n,n,n
Cn1cccc1Cc1nnc(SCC(=O)N2CCc3ccccc32)n1CCc1ccccc1,22,n,n,n
COc1ccc(CN(C)C[C@H]2OCCCC[C@@H](C)Oc3ccc(NC(=O)NC4CCCCC4)cc3C(=O)N([C@H](C)CO)C[C@H]2C)cc1,x,n,x,x
O=C1C(=Cc2ccncc2)CCCc2ccccc21,x,n,n,n
CN(CCNC(=O)c1cccc(N2CCCC2=O)c1)Cc1ccccc1,n,x,n,n
Cc1noc(C)c1S(=O)(=O)N(C)C[C@H]1Oc2ccc(NC(=O)CCCN(C)C)cc2C(=O)N([C@H](C)CO)C[C@H]1C,x,n,x,x
CCCc1cc(=O)[nH]c(SCC)n1,n,x,n,n
COc1ccc(CNC(=O)C[C@H]2CC[C@@H](NC(=O)c3cccc(F)c3)[C@H](CO)O2)cc1,x,n,x,x
Cc1nonc1NC(=O)CSc1nc(C23CC4CC(CC(C4)C2)C3)nc2ccccc12,n,n,n,66

# Screening results: PubChem, several laboratories
